Screen size: about 330,000 compounds; about 10,000 (3%) were called active.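 How the source made its calls: active means inhibition of at least 50% at 8 µM in the primary screen; inactive means the rest.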 What follows is part of a selection rich in actives, with near analogues and random picks from the rest.
target: Protein Mdm4 (Homo sapiens) + E3 ubiquitin-protein ligase Mdm2 (Homo sapiens) (UniProt O15151+Q00987); assay: inhibitors of human Mdm2-MdmX association, primary screen, cell-based, luminescence, split luciferase, SaOS-2, uHTS (AID 485346); settings: SaOS-2 split-luciferase Mdm2/MdmX complementation, at 8 µM, active compounds read high
Sequence (O15151 whole entry, looked up): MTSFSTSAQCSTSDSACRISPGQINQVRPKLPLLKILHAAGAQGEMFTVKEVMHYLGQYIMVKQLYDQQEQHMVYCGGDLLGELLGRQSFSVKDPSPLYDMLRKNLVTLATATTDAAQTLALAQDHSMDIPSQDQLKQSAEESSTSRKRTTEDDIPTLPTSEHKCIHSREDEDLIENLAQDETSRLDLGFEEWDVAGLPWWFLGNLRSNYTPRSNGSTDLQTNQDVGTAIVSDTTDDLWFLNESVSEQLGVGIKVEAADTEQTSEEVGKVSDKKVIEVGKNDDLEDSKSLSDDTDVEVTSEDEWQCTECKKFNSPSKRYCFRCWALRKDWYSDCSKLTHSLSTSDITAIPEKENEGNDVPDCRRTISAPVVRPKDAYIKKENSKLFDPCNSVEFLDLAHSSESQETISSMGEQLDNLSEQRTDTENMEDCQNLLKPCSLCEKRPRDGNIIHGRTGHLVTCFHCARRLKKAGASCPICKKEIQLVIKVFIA
Sequence (Q00987 whole entry, looked up): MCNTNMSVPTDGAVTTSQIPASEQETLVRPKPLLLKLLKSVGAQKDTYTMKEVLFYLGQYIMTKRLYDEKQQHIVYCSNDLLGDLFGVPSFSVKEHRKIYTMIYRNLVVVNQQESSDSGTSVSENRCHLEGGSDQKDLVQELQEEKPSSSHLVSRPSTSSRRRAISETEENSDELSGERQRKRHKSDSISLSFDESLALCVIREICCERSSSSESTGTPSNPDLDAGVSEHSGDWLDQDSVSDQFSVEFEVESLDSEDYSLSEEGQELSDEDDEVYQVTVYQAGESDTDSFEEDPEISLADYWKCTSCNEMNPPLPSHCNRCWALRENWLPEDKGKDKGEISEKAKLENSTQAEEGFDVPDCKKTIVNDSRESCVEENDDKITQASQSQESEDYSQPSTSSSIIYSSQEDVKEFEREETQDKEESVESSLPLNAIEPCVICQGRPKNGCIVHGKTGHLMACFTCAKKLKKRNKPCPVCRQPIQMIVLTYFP

inhibition, inactive:
O=C(Nc1cc2c3c(c1)C1CCCC1CN3CC1CCCC21)c1ccc([N+](=O)[O-])cc1 (configuration not stated) 14.3%, COc1ccc(CNC(=O)COC(=O)c2sccc2C)cc1OC 14.3%, COC(=O)c1cc(OC)ccc1-c1ccc(OC)cc1 21.1%, Cc1ccc(S(=O)(=O)CC(=O)Nc2nnc(C)s2)cc1 7.87%, CCC1CCCCN1CCCNC(=O)Cn1nc(-c2ccccc2)ccc1=O (configuration not stated) 5.14%, CCn1nc(C)c(CN2CCN(Cc3ccc(OC)c(C)c3C)C(CCO)C2)c1C (configuration not stated) 10.8%, CCOc1ccc(C(C)C)cc1S(=O)(=O)n1nc(C)cc1C 13.1%, CSc1ncc(Sc2ccccc2)c(C(=O)O)n1 8.72%, Cc1ccc(NC(=O)c2nc[nH]c2C(=O)N[C@@H](CCCCNC(=O)OC(C)(C)C)C(=O)OC(C)(C)C)cc1 31.7%, COc1ccccc1-c1sc2ccccc2c1-c1ccc(Br)nc1 1.19%, O=[N+]([O-])c1ccccc1/C=C/CN1CCC(O)CC1 -3.09%, O=c1[nH]c(NCCO)nnc1Cc1ccc(Cl)cc1 16.8%, Cc1ccc(CN2CC(C(=O)N3CCN(S(=O)(=O)c4ccccc4)CC3)CC2=O)cc1 (configuration not stated) -7.06%, CC(C)c1ccc(NC(=O)COC(=O)c2ccc(CN3CCCC3=O)cc2)cc1 8.45%, COc1cc(NC(=O)c2ccc(CNc3c(N4CCCC4)c(=O)c3=O)cc2)cc(OC)c1OC -9.99%, O=C(Cc1nc2ccccc2[nH]c1=O)c1ccc(Cl)cc1 -186%, Cc1ccc(NC(=S)NC(=O)c2ccc(-c3ccccc3)cc2)cc1 12.8%, O=C(COC(=O)CCCN1C(=O)c2cccc3cccc(c23)C1=O)NC1CCS(=O)(=O)C1 (configuration not stated) -2.87%, COc1ccc(Cl)cc1C(=O)Nc1ccc(N(C)C(C)=O)cc1 1.34%, CCOC(=O)c1ccc(NC(=O)c2cc(=O)[nH]c3ccccc23)cc1 23%, CCOC(=O)Cn1c2c(c(-c3ccccc3OC)cc1=O)CCCC2 -13.8%, COC(=O)c1cc(NC(=O)Cc2ccccc2[N+](=O)[O-])ccc1Cl -1.62%

inhibition, active:
Nc1ccc(C(=O)Nc2ccccc2N)cc1 54.8%, NS(=O)(=O)c1ccc(N=Nc2c(O)[nH]c3ccc(Br)cc23)cc1 53.6%, CC(NC(=O)Nc1ccccc1)C(c1cccs1)N1CCN(c2ccccc2)CC1 (configuration not stated) 58.6%, CCOC(=O)c1ccc(NC(=O)c2c(NCc3ccccc3)[nH]c(=O)[nH]c2=O)cc1 73.2%, COc1ccc2sc(-c3ccc(S(C)(=O)=O)cc3)c(C#Cc3cncn3C)c2c1 69.9%
